# Reference: PubChem BioAssay
# The source made the active and inactive calls.
# How the values were obtained:
# [1] = compound effects on lung adenocarcinoma cell viability – A549, calcein-AM fluorescence, 48 h, basal, profiling panel (AID 1162); details: higher = more signal
# [2] = compound effects on differentiated 3T3-L1 adipocyte viability – cell-based, 3T3-L1 adipocytes, calcein-AM fluorescence, 48 h, basal, profiling panel (AID 1163); details: 3T3-L1 adipocytes viability, higher = more signal
# [3] = compound effects on hepatocellular carcinoma cell viability – HepG2, calcein-AM fluorescence, 48 h, basal, profiling panel (AID 1164); details: higher = more signal
# [4] = compound effects on multiple myeloma cell viability – MM1S, calcein-AM fluorescence, 48 h, basal, profiling panel (AID 1165); details: higher = more signal;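 also: viability of MM1S multiple myeloma cells under basal unstimulated conditions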
# [5] = calcein-AM signal in unstimulated myeloma cells – cell-based, calcein-AM fluorescence, 48 h, PK04 Diversity Set, profiling panel (AID 1166); details: RPMI8226 myeloma viability, higher = more signal;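 also: cells grown under basal conditions without added stimulus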
# [6] = JC-1 mitochondrial signal, unstimulated HepG2 cells – cell-based, JC-1 fluorescence, 24 h, 100 nL compound, profiling panel (AID 1167); details: HepG2 mitochondrial potential, higher = more signal
# [7] = JC-1 mitochondrial signal, unstimulated adipocytes – cell-based, JC-1 fluorescence, 3T3-L1 adipocytes, 24 h, 100 nL compound, profiling panel (AID 1168); details: JC-1 mitochondrial fluorescence, higher = more signal, called active from +8 up or from −8 down
# [8] = JC-1 mitochondrial signal, unstimulated myeloma cells – cell-based, JC-1 fluorescence, RPMI8226, 24 h, 100 nL compound, profiling panel (AID 1169); details: JC-1 mitochondrial potential fluorescence, higher = more signal
# [9] = JC-1 mitochondrial signal, unstimulated MM1S myeloma – cell-based, JC-1 fluorescence, 24 h, 100 nL compound, profiling panel (AID 1170); details: MM1S mitochondrial potential, higher = more signal
# [10] = resazurin metabolic signal in A549 cells – cell-based, resazurin fluorescence, 24 h, PK04 Diversity Set, profiling panel (AID 1171); details: A549 viability, higher = more signal, called active from +8 up or from −8 down
# Also: test concentration not given here.
SMILES,z-score [1],z-score [2],z-score [3],z-score [4],z-score [5],z-score [6],z-score [7],z-score [8],z-score [9],z-score [10]
C[C@@H]1ON(c2ccccc2)[C@H](c2ccccc2)[C@H]1C(=O)N1C(=O)OC[C@H]1Cc1ccccc1,-0.245,0.701,-0.0596,-1.4,-0.0681,1.38,0.00493 (inactive),-0.137,-0.645,1.38 (inactive)
CC(C)=CCCC(C)=CC(O)C1C=CC2C(=O)N(c3ccccc3)C(=O)C2N1Nc1ccc([N+](=O)[O-])cc1 (stereo not given),-0.498,0.701,-0.0971,-1.2,-0.186,-1.07,-1.44 (inactive),0.417,1.41,-0.214 (inactive)
C=C(/C(=C/C[C@@H](OC(=O)c1ccncc1)c1ccccc1OCCO)c1cnc2ccccc2c1)C(C)C,-0.36,-0.368,-3.15,-3.1,-2.45,0.76,-0.19 (inactive),0.14,1.08,-1.15 (inactive)
COc1cc(NN2C(C(O)c3ccc(I)cc3)C=CC3C(=O)N(C)C(=O)C32)cc(OC)c1OC (stereo not given),-0.0595,0.459,0.196,-0.07,0.24,-0.461,0.0122 (inactive),-0.335,-0.311,-1.42 (inactive)
CCCNC(=O)[C@@]1(Sc2ccc(C)cc2)CC(=O)N(Cc2ccccc2)[C@@H]1c1ccc(CO)cc1I,-0.422,-0.525,0.0653,-2.18,-2.52,-0.901,-0.686 (inactive),-0.935,-1.89,0.198 (inactive)
O=C1N(CCS(=O)(=O)c2ccccc2)c2ccccc2[C@H]2OC(c3ccc(OCCCO)cc3)=N[C@@]12CCS(=O)(=O)c1ccccc1,0.571,0.771,0.504,0.201,-0.0504,-0.38,2.29 (inactive),-0.371,-1.23,0.789 (inactive)
COC(=O)[C@@]1(Cc2ccc(OC)cc2)[C@H]2c3cc(C(=O)N4CCCC4)n(Cc4ccc(C)o4)c3C[C@H]2CN1C(=O)c1ccccc1,-3.86,-3.17,-5.75,-3.31,-4.69,-4.45,3.65 (inactive),-0.815,-2.9,-7.08 (inactive)
CC(C)C(CO)N1C(=O)[C@@H]2[C@H]3C(=O)OCC=C[C@H]3OC23C=CCN(CCN2CCOCC2)C(=O)[C@@H]13 (stereo not given in full),-0.334,-0.347,-0.434,-0.201,0.372,-0.982,-0.648 (inactive),0.237,0.105,-0.324 (inactive)
C=C[C@H](C)[C@H](OC(=O)Nc1ccc(SC)cc1)c1ccc(O)c2ccccc12,-0.561,-0.557,-1.51,-2.74,-3.78,-3.16,-0.818 (inactive),-0.939,-1.51,-1.12 (inactive)
COC(=O)C(CC#Cc1ccc2c(c1)[C@]1(C(=O)N2)[C@H](C(=O)N2CCc3cc(OC)c(OC)cc3C2)[C@H]2C(=O)O[C@H](c3ccccc3)[C@H](c3ccccc3)N2[C@@H]1c1ccc(OCCO)cc1)C(=O)OC,0.968,-0.204,1.63,0.783,0.678,-2.03,0.375 (inactive),-0.678,-1.49,0.21 (inactive)
Cc1ccc(S[C@]2(C(=O)O)CC(=O)N(C3CCCCC3)[C@@H]2c2ccc(CO)cc2)cc1,-0.0959,-0.753,0.952,-0.634,0.761,0.318,0.144 (inactive),-0.148,-0.776,-0.345 (inactive)
CN1C(=O)C2C=CC(C(O)c3cccc4ccccc34)N(NC(=O)OC(C)(C)C)C2C1=O (stereo not given),-0.927,-0.0679,-0.559,-0.248,-1.49,-2.24,-0.532 (inactive),0.219,0.437,-0.195 (inactive)
[N-]=[N+]=NCc1ccccc1[C@H]1OC(c2ccc(OCCCO)cc2)=N[C@@]1(Cc1ccccc1N=[N+]=[N-])C(=O)NCCN1CCOCC1,-0.71,-0.675,0.0583,-1.71,-1.52,-0.247,-0.738 (inactive),-0.841,-0.549,0.0825 (inactive)
Cc1ccccc1C(O)C1C=CC2C(=O)N(C)C(=O)C2N1Nc1ccc([N+](=O)[O-])cc1[N+](=O)[O-] (stereo not given),0.544,-0.729,0.839,-1.04,-0.582,-1.57,-1.15 (inactive),-0.0251,-1.09,-0.372 (inactive)
C=CCC(OC(C)=O)[C@@H]1[C@@H](N(Cc2cc3ccccc3o2)C(=O)Cc2ccc(OC)cc2)c2cc(OCCCO)ccc2N1C(=O)c1ccc(-c2ccccc2)cc1 (stereo not given in full),0.328,1.05,0.228,-0.841,-1.82,3.42,0.182 (inactive),-0.392,0.415,-0.451 (inactive)
CCCC=C(CCC)[C@@H](NS(=O)(=O)c1cccc2cccnc12)c1ccc(C(=O)OC)cc1,-1.76,-0.0806,-1.38,0.131,-0.0956,-1.52,-0.553 (inactive),0.907,-1.13,0.174 (inactive)

SMILES,z-score [1],z-score [2],z-score [3],z-score [4],z-score [5],z-score [6],z-score [7],z-score [8],z-score [9],z-score [10]
COC(=O)[C@@]1(Cc2ccc(F)cc2)[C@@H]2[C@@H](CC(=O)[C@H]2CC(=O)C(=O)N2CCCC2)CN1C(=O)c1ccccc1,-0.974,-0.0508,-0.191,-2,-1.73,0.129,-1.52 (inactive),-0.96,-1.25,-0.919 (inactive)
COC(=O)[C@@]1(Cc2ccccc2)[C@H]2c3cc(C(=O)N(C)C)n(Cc4ccccn4)c3C[C@H]2CN1C(=O)c1ccccc1,-1.43,-0.125,-0.468,-1,-1.71,0.428,-0.698 (inactive),0.00235,-0.135,-0.712 (inactive)
C=C(COC)/C(=C/C[C@@H](OC(=O)c1ccncc1)c1cccc(OCCO)c1)c1cc(C(=O)OC)ccc1OC,-0.637,-0.628,-1.45,-2.22,-2.37,1.37,-0.109 (inactive),-0.574,-1.26,-1.8 (inactive)
CC1=C2[C@@H](CCc3ccccc3)OB(O)C[C@@H]2[C@@H]2C(=O)C=CC(=O)[C@@H]2C1,-0.223,0.36,-0.63,-3.38,-3.64,-3.63,-1.5 (inactive),-1.12,-2.78,-0.247 (inactive)
COc1ccc(C#Cc2ccc3c(c2)[C@]2(C(=O)N3)[C@H](C(=O)O)[C@H]3C(=O)O[C@H](c4ccccc4)[C@H](c4ccccc4)N3[C@@H]2c2ccc(OCCO)cc2)cc1,0.614,0.971,1.27,-2.45,-4.03,-4.14,-4.58 (inactive),-1.23,-1.27,0.982 (inactive)
COc1ccc([Si](C)(C)[C@@H]2[C@@H](CC(=O)N3Cc4ccccc4C[C@H]3CO)O[C@]3(C(=O)N(Cc4cccc(N5CCCCC5=O)c4)c4ccccc43)[C@H]2C)cc1,-0.824,1.85,-1.27,-1.55,-3.36,-0.157,0.472 (inactive),-0.901,-0.398,-2.68 (inactive)
CCCC[C@H]1OB(O)C[C@H]2C1=C(COc1ccccc1)Cn1c(=O)n(-c3ccccc3)c(=O)n12,-0.428,0.75,-0.561,-0.206,-1.28,-2.12,0.16 (inactive),0.268,-0.958,-0.412 (inactive)
NC(=O)NCC#Cc1ccc2c(c1)[C@]1(C(=O)N2)[C@H](c2ccc(OCCO)cc2)N2[C@H](c3ccccc3)[C@H](c3ccccc3)OC(=O)[C@H]2[C@@H]1C(=O)N1CCN(c2ncccn2)CC1,0.947,0.212,0.674,-0.167,0.62,-1.45,0.721 (inactive),-0.726,-0.669,1.1 (inactive)
[N-]=[N+]=NCc1ccccc1[C@H]1OC(c2ccc(OCCCO)cc2)=N[C@@]1(Cc1ccccc1N=[N+]=[N-])C(=O)N1CCCCC1,-0.457,-0.5,-0.536,-2.14,-2.79,1.06,0.0871 (inactive),-0.978,-1.76,-0.409 (inactive)
Cc1ccc(S[C@]2(C(=O)NCC(C)C)CC(=O)N(C3CCCCC3)[C@@H]2c2ccc(CO)cc2I)cc1,-0.62,-0.395,-0.885,-3.28,-3.46,0.752,0.49 (inactive),-0.947,0.0655,1.3 (inactive)
COCCCNC(=O)[C@]1(Cc2ccccc2)N=C(c2ccc(OCCCO)cc2)O[C@@H]1c1ccccc1N=[N+]=[N-],-1.8,1.77,-1.47,-1.78,-4.29,1.29,0.235 (inactive),-1.1,-1.73,-1.09 (inactive)
CCCCCCC#C[Si](O[C@H](c1ccccc1)c1cn(Cc2cccc(Cl)c2)nn1)(C(C)C)C(C)C,1.11,-0.896,0.761,0.481,-0.695,3.44,0.169 (inactive),-0.149,-1.06,2.58 (inactive)
COc1ccccc1CN1C(=O)c2ccccc2[C@@]2(Cc3ccccc3N(C3CC3)C2=O)[C@@H]1c1ccc(CO)cc1,0.0264,0.358,0.43,-1.6,-0.96,-0.774,-0.607 (inactive),0.213,0.361,0.375 (inactive)
COC(=O)[C@@]1(Cc2ccc(OC)cc2)[C@H]2c3cc(C(=O)N4CCCC4)n(CCF)c3C[C@H]2CN1C(=O)c1ccccc1,-1.41,1.71,-0.336,0.0026,-1.05,3.33,-1.65 (inactive),-0.178,-0.0401,-1.55 (inactive)
COCCCNC(=O)[C@@H]1c2ccccc2C(=O)N(Cc2cc(F)cc(C(F)(F)F)c2)[C@H]1c1ccc(CO)cc1,0.323,0.0853,0.463,0.575,-0.725,1.25,-0.82 (inactive),1.15,-0.33,0.301 (inactive)
